Reference: the supplement of paper PMC11732987, “Enantioselective OTUD7B fragment discovery through chemoproteomics screening and high-throughput optimisation” (Communications Chemistry, 2025)

Key:
Assay in all cases: log2 ratio of Biotin-Ahx-Ub-VS probe labelling (fragment/DMSO); higher = less target engagement (more negative = stronger competition), active = hit call of the paper (q ≤ 0.05, log2 ratio ≤ -1)
Details in all cases: compound concentration: 200 uM; treatment time: 3 h
OTUD6B = molecular target: T1, OTUD6B (UniProt Q8N6M0)
T1 sequence (whole entry): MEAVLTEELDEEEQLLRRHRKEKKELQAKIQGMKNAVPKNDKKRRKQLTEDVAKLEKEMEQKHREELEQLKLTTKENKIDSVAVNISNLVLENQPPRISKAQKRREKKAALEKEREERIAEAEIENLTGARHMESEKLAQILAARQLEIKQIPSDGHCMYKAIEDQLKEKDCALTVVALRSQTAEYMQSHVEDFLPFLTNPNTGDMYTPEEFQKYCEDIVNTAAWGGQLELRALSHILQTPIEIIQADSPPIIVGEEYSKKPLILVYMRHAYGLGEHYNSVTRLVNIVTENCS
Procedure, shortened: (§1)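 The table lists average log2 ratios of fragment over vehicle, from an unpaired t-test on global-median-normalised Spectronaut label-free quantities. Proteins with ≥2 unique peptides were used. Samples were HEK293T lysate (495 µg) treated in triplicate with fragment at 200 µM or vehicle for 3 h, then with Biotin-Ahx-Ub-VS (0.5 µM final) for 1 h, with labelled DUBs NeutrAvidin-enriched and run by diaPASEF LC-MS/MS.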

OTUD7B = molecular target: T2, OTUD7B (UniProt Q6GQQ9)
T2 sequence (whole entry): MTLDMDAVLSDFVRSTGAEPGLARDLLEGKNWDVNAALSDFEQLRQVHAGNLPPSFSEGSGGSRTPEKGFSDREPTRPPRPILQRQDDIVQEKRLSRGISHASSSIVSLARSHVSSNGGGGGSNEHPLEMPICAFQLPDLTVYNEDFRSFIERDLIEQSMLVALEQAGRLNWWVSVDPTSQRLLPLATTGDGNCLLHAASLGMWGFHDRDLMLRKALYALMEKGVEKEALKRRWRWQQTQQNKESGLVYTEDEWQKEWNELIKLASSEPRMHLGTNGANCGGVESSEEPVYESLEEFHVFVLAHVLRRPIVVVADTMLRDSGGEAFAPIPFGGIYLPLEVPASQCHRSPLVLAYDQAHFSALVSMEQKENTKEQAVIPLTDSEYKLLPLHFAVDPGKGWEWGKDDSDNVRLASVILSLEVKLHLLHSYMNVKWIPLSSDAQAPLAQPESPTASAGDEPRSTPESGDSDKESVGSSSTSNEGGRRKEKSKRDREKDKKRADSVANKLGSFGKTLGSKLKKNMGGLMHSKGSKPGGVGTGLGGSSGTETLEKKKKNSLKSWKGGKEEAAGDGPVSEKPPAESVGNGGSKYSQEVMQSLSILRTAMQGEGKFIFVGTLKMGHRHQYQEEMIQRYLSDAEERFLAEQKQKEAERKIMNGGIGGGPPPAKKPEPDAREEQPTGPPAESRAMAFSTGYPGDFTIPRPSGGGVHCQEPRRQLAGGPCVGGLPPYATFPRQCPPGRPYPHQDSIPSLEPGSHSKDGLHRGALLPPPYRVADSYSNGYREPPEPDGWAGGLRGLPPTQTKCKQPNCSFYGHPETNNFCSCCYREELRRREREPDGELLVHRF
Procedure, shortened: as §1

PRPF8 = PRPF8 (UniProt Q6P2Q9)
Procedure, shortened: as §1

PSMD7 = molecular target: T3, PSMD7 (UniProt P51665)
T3 sequence (whole entry): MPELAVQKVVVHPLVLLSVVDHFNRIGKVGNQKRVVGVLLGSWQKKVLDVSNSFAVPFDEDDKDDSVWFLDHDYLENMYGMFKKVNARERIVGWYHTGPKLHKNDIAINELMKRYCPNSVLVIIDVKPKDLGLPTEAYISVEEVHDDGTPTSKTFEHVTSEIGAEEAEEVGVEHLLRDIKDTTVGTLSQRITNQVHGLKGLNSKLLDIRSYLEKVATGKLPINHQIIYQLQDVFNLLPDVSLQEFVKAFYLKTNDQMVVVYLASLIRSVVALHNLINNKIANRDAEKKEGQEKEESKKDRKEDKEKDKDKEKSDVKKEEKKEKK
Procedure, shortened: as §1

UCHL1 = UCHL1 (UniProt P09936)
Sequence of UCHL1 (P09936 whole entry, looked up): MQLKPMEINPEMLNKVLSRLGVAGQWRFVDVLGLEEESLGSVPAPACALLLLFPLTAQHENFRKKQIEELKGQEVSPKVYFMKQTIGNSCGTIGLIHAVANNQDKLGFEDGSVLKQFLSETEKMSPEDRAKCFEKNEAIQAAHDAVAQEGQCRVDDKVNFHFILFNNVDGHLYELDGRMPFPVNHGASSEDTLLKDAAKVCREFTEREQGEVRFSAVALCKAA
Procedure, shortened: as §1

UCHL3 = molecular target: T4, UCHL3 (UniProt P15374)
T4 sequence (whole entry): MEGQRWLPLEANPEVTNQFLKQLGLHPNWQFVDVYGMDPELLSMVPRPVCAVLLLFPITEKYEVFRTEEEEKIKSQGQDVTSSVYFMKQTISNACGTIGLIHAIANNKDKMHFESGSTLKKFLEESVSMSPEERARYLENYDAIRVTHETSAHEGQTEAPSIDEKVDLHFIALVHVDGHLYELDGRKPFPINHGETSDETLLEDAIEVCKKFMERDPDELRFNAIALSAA
Procedure, shortened: as §1

UCHL5 = molecular target: T5, UCHL5 (UniProt Q9Y5K5)
T5 sequence (whole entry): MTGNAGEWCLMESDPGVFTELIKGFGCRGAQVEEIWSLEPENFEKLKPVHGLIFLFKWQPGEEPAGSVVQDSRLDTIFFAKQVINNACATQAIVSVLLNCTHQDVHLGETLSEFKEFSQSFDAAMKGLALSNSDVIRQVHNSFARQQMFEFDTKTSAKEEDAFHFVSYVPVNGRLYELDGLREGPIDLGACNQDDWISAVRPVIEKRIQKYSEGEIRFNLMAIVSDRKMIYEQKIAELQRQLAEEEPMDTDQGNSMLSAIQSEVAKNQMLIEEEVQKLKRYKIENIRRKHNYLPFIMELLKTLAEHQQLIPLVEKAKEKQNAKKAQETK
Procedure, shortened: as §1

USP10 = USP10 (UniProt Q14694)
Sequence of USP10 (Q14694 whole entry): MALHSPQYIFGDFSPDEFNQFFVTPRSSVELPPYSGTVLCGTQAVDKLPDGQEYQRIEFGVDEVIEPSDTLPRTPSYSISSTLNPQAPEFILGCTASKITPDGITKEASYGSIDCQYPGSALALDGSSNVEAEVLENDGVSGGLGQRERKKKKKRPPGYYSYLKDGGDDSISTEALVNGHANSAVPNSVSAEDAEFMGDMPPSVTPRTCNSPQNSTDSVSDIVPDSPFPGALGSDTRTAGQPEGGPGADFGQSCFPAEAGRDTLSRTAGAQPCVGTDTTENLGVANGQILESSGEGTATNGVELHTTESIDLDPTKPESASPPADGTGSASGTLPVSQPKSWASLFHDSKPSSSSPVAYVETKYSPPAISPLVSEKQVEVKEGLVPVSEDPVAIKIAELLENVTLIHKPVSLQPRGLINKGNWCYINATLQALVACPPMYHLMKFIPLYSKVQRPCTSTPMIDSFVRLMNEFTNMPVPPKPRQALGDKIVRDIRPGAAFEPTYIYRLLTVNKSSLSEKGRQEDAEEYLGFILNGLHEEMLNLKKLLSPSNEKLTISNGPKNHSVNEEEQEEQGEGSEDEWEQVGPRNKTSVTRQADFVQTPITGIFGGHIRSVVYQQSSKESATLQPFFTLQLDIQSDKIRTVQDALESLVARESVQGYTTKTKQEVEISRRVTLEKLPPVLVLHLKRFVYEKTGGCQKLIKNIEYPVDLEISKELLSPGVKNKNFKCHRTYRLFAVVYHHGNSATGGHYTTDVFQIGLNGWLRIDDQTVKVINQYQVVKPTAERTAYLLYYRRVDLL
Procedure, shortened: as §1

USP15 = molecular target: T6, USP15 (UniProt Q9Y4E8)
T6 sequence (whole entry): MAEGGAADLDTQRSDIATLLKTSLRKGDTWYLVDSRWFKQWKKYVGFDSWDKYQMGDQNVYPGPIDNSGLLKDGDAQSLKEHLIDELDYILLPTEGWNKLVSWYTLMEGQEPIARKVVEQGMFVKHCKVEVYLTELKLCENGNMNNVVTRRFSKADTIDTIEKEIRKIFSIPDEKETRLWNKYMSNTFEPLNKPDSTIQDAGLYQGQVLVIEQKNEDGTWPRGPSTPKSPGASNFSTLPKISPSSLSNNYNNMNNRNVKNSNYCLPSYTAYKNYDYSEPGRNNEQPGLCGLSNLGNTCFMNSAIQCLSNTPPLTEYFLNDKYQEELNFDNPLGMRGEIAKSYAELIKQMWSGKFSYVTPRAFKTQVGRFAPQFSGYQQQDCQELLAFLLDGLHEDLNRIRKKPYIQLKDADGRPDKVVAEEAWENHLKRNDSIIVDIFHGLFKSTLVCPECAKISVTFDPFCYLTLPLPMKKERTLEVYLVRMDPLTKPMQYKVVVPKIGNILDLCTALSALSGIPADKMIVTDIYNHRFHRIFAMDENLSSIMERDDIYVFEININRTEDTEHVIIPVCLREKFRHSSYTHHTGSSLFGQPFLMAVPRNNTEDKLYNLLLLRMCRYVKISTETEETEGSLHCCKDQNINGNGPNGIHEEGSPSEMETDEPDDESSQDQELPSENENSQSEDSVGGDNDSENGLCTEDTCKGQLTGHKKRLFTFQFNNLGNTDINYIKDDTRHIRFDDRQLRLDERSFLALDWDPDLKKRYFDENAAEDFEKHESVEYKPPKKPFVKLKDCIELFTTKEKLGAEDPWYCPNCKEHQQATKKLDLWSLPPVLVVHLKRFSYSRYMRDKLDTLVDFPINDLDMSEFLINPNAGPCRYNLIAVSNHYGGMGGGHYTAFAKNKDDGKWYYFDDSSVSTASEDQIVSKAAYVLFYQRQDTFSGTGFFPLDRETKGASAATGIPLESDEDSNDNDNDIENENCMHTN
Procedure, shortened: as §1

USP16 = USP16 (UniProt Q9Y5T5)
Sequence of USP16 (Q9Y5T5 whole entry, looked up): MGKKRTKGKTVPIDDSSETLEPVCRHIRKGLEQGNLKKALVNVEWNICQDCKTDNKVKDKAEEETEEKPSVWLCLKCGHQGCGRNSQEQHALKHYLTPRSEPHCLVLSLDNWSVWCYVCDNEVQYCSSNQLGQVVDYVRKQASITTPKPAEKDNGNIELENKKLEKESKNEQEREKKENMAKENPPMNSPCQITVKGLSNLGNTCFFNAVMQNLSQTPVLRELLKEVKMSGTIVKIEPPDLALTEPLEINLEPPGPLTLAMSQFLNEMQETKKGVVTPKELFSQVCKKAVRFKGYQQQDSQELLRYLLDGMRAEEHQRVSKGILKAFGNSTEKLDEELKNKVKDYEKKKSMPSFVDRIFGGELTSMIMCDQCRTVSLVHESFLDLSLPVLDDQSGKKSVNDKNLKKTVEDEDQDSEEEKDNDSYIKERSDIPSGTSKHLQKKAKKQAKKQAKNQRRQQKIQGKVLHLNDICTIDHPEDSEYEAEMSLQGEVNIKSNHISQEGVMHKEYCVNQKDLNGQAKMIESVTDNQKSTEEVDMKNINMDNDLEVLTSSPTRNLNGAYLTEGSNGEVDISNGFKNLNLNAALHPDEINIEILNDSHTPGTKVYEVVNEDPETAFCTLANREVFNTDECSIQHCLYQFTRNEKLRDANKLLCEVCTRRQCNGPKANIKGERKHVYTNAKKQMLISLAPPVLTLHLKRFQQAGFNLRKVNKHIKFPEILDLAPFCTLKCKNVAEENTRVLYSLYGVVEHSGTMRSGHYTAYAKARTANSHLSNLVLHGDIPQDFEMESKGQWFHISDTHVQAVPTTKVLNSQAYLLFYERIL
Procedure, shortened: as §1

Measured: log2 ratio of Biotin-Ahx-Ub-VS probe labelling

CCN(C(=O)CCl)C1CCS(=O)(=O)C1 (stereo not given)
active: UCHL1 -1.26
inactive: OTUD6B -0.144 | OTUD7B -0.284 | PRPF8 -0.167 | PSMD7 -0.00588 | UCHL3 0.365 | UCHL5 -0.0522 | USP10 -0.169 | USP15 -0.218 | USP16 -0.707
